Sampled rows, rich in hits. Any-hit rate of the full collection: about 21%.
HCV inhibitor: blocks hepatitis C virus. 3.4% of 340,000 active. Huh7.5.1 HCVcc-Cre infection, luciferase reporter, 44 h. Potency, µM (series often up to 41.8 µM), inactives show top-dose activity change, negative = inhibition, hits mostly inhibitors; further: potency means the concentration at half of the fitted maximal effect; on the % scale 0 is the no-effect control and ±100 the full control effect
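Infectious HCVcc-Cre (~0.5 moi) was added to cells just after compound, with cells seeded 4 h earlier at 1,000 per well. Luciferase activity after 44 h culture reported infection; substrate was incubated 15 min at room temperature before reading.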
Cycloheximide cs: affects cycloheximide protein synthesis inhibition readout, counter-screen; cell reporter, cycloheximide protein synthesis inhibition counterscreen; max response, %; 12% of 300,000 active; AID 2314; in the data active means max response mostly above about 13%, no sharp cut-off; inactive means mostly below about 14%; further: read at 38.3 µM for the half of the compounds with a filed dose; 0% is about no effect
Shiga inhibitor: inhibitors of Shiga toxin in Vero cells; Vero cells, Shiga toxin protein synthesis inhibition reporter; inhibition, % at 38.7 µM; 9.2% of 290,000 active; in the data active means inhibition mostly above about 28%, no sharp cut-off; inactive means mostly below about 43%; further: 0% is about no effect
Pf growth 96h: P. falciparum growth inhibition at 96 hours; P. falciparum luciferase reporter growth, 96 h; Potency, µM (doses to about 28.7 µM), without a hit: at the highest dose activity change, negative = inhibition, hits mostly inhibitors; 6.9% of 320,000 active; AID 504834; further: potency means the concentration at half of the fitted maximal effect; on the % scale 0 is the no-effect control and ±100 the full control effect
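Plates of compound plus infected erythrocytes (2% hematocrit, 0.05% parasitemia final) incubate 96 hours, 37 C, 5% CO2. Detection reagent added; reduced luminescence from the parasites' luciferase reporter flags inhibition.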
HCMV antiviral: human cytomegalovirus inhibition | HFF cells, HCMV-luciferase reporter, 72 h; active compounds read low | activity change, negative = inhibition, % at 57.5 µM | 4.5% of 410,000 active; in the data active means activity change below about -60%; inconclusive means no clear call, values can overlap the other calls; inactive means above about -39%; further: on the % scale 0 is the no-effect control and ±100 the full control effect
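Steps: HFFs plated, 16 h 37C; compounds added; HCMV-luciferase added to MOI 1 PFU/cell; 72 h 37C; OneGlo reagent, 5 min room temperature; luminescence read, normalized to controls.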
Pf growth 48h: P. falciparum growth inhibition at 48 hours (one generation); 5.9% of 310,000 active; Potency, µM (series often up to 28.7 µM), without a hit: at the top dose activity change, negative = inhibition, usual class: inhibitors; P. falciparum luciferase growth in erythrocytes, 48 h; further: potency means the concentration at half of the fitted maximal effect; on the % scale 0 is the no-effect control and ±100 the full control effect
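Luciferase-expressing parasites in RBCs, 2% Hct / 0.1% parasitemia final; RPMI 1640 + 0.5% Albumax; 37 C, 5% CO2, one generation; luminescence read-out, lower signal = inhibition.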
* hit, by the source's call; ? = inconclusive; · = no result given; + = active, no number. Unless noted, the call rests on the fitted dose curve; in most records, active means well fitted inhibition curve with a large enough effect; inconclusive means small, poorly fitted or top-dose-only effect, or another doubt; inactive means no such curve, though single readings can be large or run the other way.

SMILES	HCV inhibitor	Cycloheximide cs	Shiga inhibitor	Pf growth 96h	HCMV antiviral	Pf growth 48h
CCOC(=O)C1=C(CS(=O)(=O)c2ccc(C)cc2)NC(=O)NC1c1cc(OC)c(O)c(OC)c1 (stereo not drawn)	14%	-5	-2	?	0	18%
CCn1cc(C(=O)OCC(=O)Nc2cccc(Cl)c2C)c(=O)c2ccc(C)nc21	·	·	·	·	-12	·
Cc1ccc(OCC(=O)Nc2ccc3nc(SCC(=O)N4CCOCC4)sc3c2)cc1C	·	·	·	·	31	·
CCCCN(C)c1c(C)nc2ccc(C(=O)N3CCN(C(C)=O)CC3)cn12	·	·	·	·	-4	·
CCOC(=O)c1c(NC(=O)CSc2nnc(-c3c[nH]c4ccccc34)n2CC)sc2c1CCCC2	?	-4	-5	12µM*	-31	?
CCOc1ccc(-c2nonc2NC(=O)COc2ccc(C)c(C)c2)cc1OCC	·	·	·	·	11	·
COc1ccc(NC(=O)COc2ccc(/C=C/c3cc[n+](C)cc3)cc2OC)cc1	1%	-2	-3	-2%	-12	1.9µM*
CC(C)Sc1nc(N2CCOCC2)c2c(c1C#N)CC(C)(C)SC2	?	-2	-19	?	14	?
Cc1ccccc1CS(=O)(=O)c1ncc(Cl)c(C(=O)Nc2nnc(C(C)C)s2)n1	·	·	·	·	-99*	·
O=C(c1cc(Cl)nc2ccccc12)N1CCN(S(=O)(=O)c2cccc(C(F)(F)F)c2)CC1	7%	·	·	?	24	?
CS(=O)(=O)c1cccc(C(=O)Nc2ccc(S(=O)(=O)N3CCCCC3)cc2)c1	4.5µM*	·	·	9.3µM*	-63*	?
N#Cc1ccc(NC(=O)Cn2cnc([N+](=O)[O-])c2)cc1	10%	-3	-8	12µM*	13	5%
COc1ccccc1-c1cc(C(=O)N2CCc3ccccc3C2)c2ccccc2n1	·	-1	-8	?	·	?
COc1cnc(-c2ccccn2)nc1Oc1cccc(C(F)(F)F)c1	·	13	-6	1.7µM*	-99*	2.3µM*
CCC(C)Nc1nc(N)c([N+](=O)[O-])c(NCc2ccccc2)n1 (stereo not drawn)	11µM*	2	7	?	-26	?
CCN(Cc1ccccc1)C(=O)CCCOc1ccccc1	-12%	26*	77*	-18%	41	47%
CCc1nc(SCC(=O)N2c3ccccc3CC2C)c2c(C)c(C)sc2n1 (stereo not drawn)	13µM*	-1	20	?	-38	?
C[C@H](CO)N1C[C@H](C)[C@@H](CN(C)C(=O)Nc2ccc(-c3cccs3)cc2)OCc2cn(nn2)CCCC1=O	·	·	·	·	-7	·
O=C1c2ccccc2C(=O)N1CCCc1nc(-c2ccccn2)no1	14%	23*	84*	·	9	39%
O=C(CCCn1c(SCC(=O)NC2CCCCC2)nc2ccccc2c1=O)NCC1CCCO1 (stereo not drawn)	27%	-2	-11	12µM*	21	?
Oc1ccccc1CN1CCN(C(O)(c2ccccc2)c2ccccc2)CC1	?	-1	-12	5.2µM*	52	5.9µM*
CCc1ccc([C@@H]2CC(=O)[C@@H]3CN(S(=O)(=O)c4ccccc4)[C@H](c4ccc(OC)cc4)C[C@@H]3N2S(=O)(=O)c2ccc(C)cc2)cc1	·	·	·	·	-3	·
CC(=O)N/C(N)=N/c1nc(=O)c2ccccc2s1	17%	35*	55*	?	90	167%
COc1ccc(-c2ccc3c(N)c(C(=O)Nc4cc(F)ccc4C)sc3n2)cc1	·	·	·	·	22	·
COc1ccccc1CCNC(=O)C(=O)NCC(c1ccc2c(c1)OCO2)N1CCOCC1 (stereo not drawn)	·	·	·	·	36	·
SMILES	HCV inhibitor	Cycloheximide cs	Shiga inhibitor	Pf growth 96h	HCMV antiviral	Pf growth 48h
NC(=O)C1CCN(c2nc(-c3cccc(Br)c3)cs2)CC1	·	·	·	-27%	·	?
NS(=O)(=O)c1ccc(CCNCc2cc(Br)ccc2OCc2ccccc2)cc1	11µM*	-2	-16	-18%	-66*	13µM*
COCCNC(=O)c1cc(Br)ccc1Cl	-6%	-1	-6	36%	44	0%
CC1(C(=O)NS(=O)(=O)c2cccc(OC(F)F)c2)CCN1C(=O)c1ccccc1CCc1ccccc1 (stereo not drawn)	·	·	·	·	-15	·
O=C(c1cccc(Br)c1)N1CCCc2ccccc21	2%	-2	1	?	22	20%
CC1CN=C(c2ccccc2)O1 (stereo not drawn)	10%	·	·	·	4	·
NC(=O)c1oc2ccccc2c1NC(=O)c1ccc(F)cc1	?	-2	0	7%	83	4%
CCC(C)(C)NC(=O)c1ccc(S(=O)(=O)N(C)c2ccccc2OC)cc1	?	-3	-8	-8%	29	-25%

Assay outcomes from PubChem BioAssay.
